# A selection: hits, their analogues and other compounds. The true share with any hit is near 9%.
# BAZ2B inh: qHTS Assay for Inhibitors of BAZ2B. hit rate 4.4% among 360,000. AlphaScreen BAZ2B-H3K14Ac peptide displacement. Bromodomain adjacent to zinc finger domain protein 2B (Homo sapiens), Q9UIF8. Potency, µM (top dose mostly 114 µM), without a hit: at the top dose activity change, negative = inhibition, most hits filed as inhibitors; also: % is scaled to controls: 0 for no effect and ±100 for the full control effect; nearly all actives have a fitted effect of over 60% in size
#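 Compounds, titrated to a top concentration of 110 uM, were incubated 30 min at room temperature with preformed BAZ2B/acetyl-K14 H3 peptide complex (50 nM each). Proximity signal was measured by AlphaScreen after 20 min with beads.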
# 12-LOX inh: Primary qHTS assay for inhibitors of human arachidonate 12S-lipoxygenase (ALOX12): Round 2; Polyunsaturated fatty acid lipoxygenase ALOX12 (Homo sapiens), P18054; purified 12hLO, xylenol orange hydroperoxide absorbance; Potency, µM (titrated, usually from 108 µM), without a hit: at the highest dose activity change, negative = inhibition, actives largely listed as inhibitors; hit rate 1.1% among 580,000; AID 1671190, 2021; also: % is scaled to controls: 0 for no effect and ±100 for the full control effect
#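 Hydroperoxide product was detected by ferrous iron/xylenol orange as the 573 to 405 nm absorbance ratio. Arachidonic acid at 40 uM (final) was turned over for 30 min at room temperature by 150 nM human 12hLO, pH 7.0 Hepes buffer, after 15 min compound preincubation.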
# G9a inh: qHTS Assay for Inhibitors of Histone Lysine Methyltransferase G9a. G9a H3K9 monomethylation, AlphaScreen, 2 h. Potency, µM (doses to about 102 µM), for the others: at the top dose activity, negative = inhibition, actives largely listed as inhibitors. hit rate 8.8% among 350,000. AID 504332, 2011; also: % is scaled to controls: 0 for no effect and ±100 for the full control effect; nearly all actives have a fitted effect of over 75% in size
#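 G9a (20 nM) preincubated 15 min RT with compounds, then 500 nM biotinylated H3K9 peptide and 20 uM SAM added; 2 h RT reaction. Monomethyl-H3K9 product detected by AlphaScreen with anti-H3K9me1 antibody, streptavidin donor and anti-rabbit IgG acceptor beads.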
# JMJD2A Tudor inh: qHTS Assay for Inhibitors of JMJD2A-Tudor Domain. Lysine-specific demethylase 4A (Homo sapiens), O75164. AlphaScreen JMJD2A-Tudor / H3K4me3 peptide binding. Potency, µM (highest dose often 114 µM), inactives show at the highest dose activity change, negative = inhibition, hits mostly inhibitors. hit rate 4.4% among 390,000. AID 504339, 2011; also: % is scaled to controls: 0 for no effect and ±100 for the full control effect; nearly all actives have a fitted effect of over 50% in size
# Target sequence (O75164 whole entry, looked up, the tested form may be a part): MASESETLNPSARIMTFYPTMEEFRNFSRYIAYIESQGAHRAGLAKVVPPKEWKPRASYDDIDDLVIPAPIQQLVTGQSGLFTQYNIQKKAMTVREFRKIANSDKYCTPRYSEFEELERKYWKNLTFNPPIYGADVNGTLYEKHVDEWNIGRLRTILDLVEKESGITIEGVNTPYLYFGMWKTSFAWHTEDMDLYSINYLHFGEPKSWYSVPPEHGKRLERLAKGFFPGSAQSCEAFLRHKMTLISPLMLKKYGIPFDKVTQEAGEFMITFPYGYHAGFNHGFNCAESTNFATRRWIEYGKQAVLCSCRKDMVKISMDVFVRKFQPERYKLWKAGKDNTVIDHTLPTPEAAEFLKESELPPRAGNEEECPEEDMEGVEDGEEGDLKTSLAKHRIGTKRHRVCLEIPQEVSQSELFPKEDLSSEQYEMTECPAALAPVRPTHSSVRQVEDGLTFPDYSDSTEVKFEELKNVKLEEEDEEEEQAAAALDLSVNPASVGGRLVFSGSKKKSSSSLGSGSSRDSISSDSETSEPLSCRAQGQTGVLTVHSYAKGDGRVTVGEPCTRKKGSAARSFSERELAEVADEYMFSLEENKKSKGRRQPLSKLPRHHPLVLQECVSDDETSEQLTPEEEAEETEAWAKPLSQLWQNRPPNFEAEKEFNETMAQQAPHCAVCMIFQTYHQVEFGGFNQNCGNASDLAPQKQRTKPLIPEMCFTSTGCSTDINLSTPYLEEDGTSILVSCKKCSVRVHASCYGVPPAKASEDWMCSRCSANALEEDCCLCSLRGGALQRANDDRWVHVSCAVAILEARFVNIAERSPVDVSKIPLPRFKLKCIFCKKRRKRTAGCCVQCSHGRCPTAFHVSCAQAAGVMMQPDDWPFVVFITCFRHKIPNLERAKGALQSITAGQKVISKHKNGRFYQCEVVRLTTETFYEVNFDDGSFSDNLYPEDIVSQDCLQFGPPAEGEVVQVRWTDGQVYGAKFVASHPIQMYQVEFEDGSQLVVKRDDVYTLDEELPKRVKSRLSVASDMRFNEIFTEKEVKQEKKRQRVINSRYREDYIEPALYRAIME
# PLK1 PBD block: qHTS for Inhibitors of PLK1-PDB (polo-like kinase 1 - polo-box domain): Primary Screen; Plk1 PBD binding of FITC phosphopeptide, fluorescence polarization; Potency, µM, for the others: max response, negative = inhibition, most hits filed as inhibitors; hit rate 2.8% among 360,000; also: series mostly up to about 57 µM; % is scaled to controls: 0 for no effect and ±100 for the full control effect; nearly all actives have a fitted effect of over 65% in size
# HP1b binding inh: HTS for Inhibitors of HP1-beta Chromodomain Interactions with Methylated Histone Tails; Chromobox protein homolog 1 (Homo sapiens), P83916; AlphaScreen HP1-beta / biotin-H3K9me3 peptide binding; Potency, µM (highest dose often 114 µM), inactives show at the top dose activity change, negative = inhibition, usual class: inhibitors; hit rate 0.56% among 390,000; also: nearly all actives have a fitted effect of over 70% in size
#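 Compound inhibition of the preformed complex between 50 nM HP1-beta and 50 nM biotinylated H3K9me3 peptide was read by AlphaScreen. Buffer was PBS pH 7.4 with 0.01% Tween-20. Incubations ran 30 min at room temperature, with 10 ug/mL donor/acceptor beads.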
# An asterisk follows results filed as active; ? = inconclusive; . = no result shown; [ ] = remark or other dose. Calls follow the shape of the dose curve; as a rule, active = well fitted curve in the direction sought with a large enough effect; inconclusive = small, poorly fitted or top-dose-only effect, or another doubt; inactive = no such curve, though single readings can be large; an effect the other way counts as inactive or inconclusive. Potency is read from the fitted curve at half-maximal effect.
SMILES,BAZ2B inh,12-LOX inh,G9a inh,JMJD2A Tudor inh,PLK1 PBD block,HP1b binding inh
Cc1nn(C)cc1/C=C1\SC(=S)NC1=O,14.1%,?,?,-12.9%,-3.0%,38.2%
COc1ccc(-c2[nH]c(-c3cccc(OC)c3)nc2SCC(=O)NCc2ccco2)cc1,?,-12.0%,17.8µM*,?,-5.3%,-15.4%
CCCCC(CC)C(=O)Nc1ccc(C)c(O)c1 (stereo not drawn),-5.2%,-0.2%,.,50.1µM*,29.9µM*,-12.9%
CCOc1c2ccccc2nn1CCOC,-5.6%,-16.5%,26.1%[2.33 µM],-4.3%,-18.2%,43.3%
COc1ccc(-c2ccc3c(n2)sc2c(=O)[nH]c(=O)[nH]c23)cc1OC,-38.5%,.,3.55µM*,.,.,.
C(=N\Nc1nc(-c2ccccn2)nc2ccccc12)/c1ccccc1,50.1µM*,.,-16.4%,?,.,12.3%
CCN1CCN(c2oc(-c3cccs3)nc2C#N)CC1,.,-19.1%,.,.,.,.
Cn1c(=O)c2nnn(/N=C(\c3ccccc3)C3CC3)c2n(C)c1=O,58.7%,?,-8.2%,-7.9%,-8.3%,16.0%
COc1ccc(NC(=O)CC2Nc3ccccc3NC2=O)c([N+](=O)[O-])c1 (stereo not drawn),-15.5%,11.1%,50.1µM*,-8.9%,-4.2%,1.3%
Nc1ccc2[nH]c(=S)[nH]c2c1,.,?,.,-4.8%,?,3.7%[57 µM]
Cc1ccc(C(=O)NCCc2cccc(Cl)c2)cc1[N+](=O)[O-],-9.8%,-4.6%,7.7%[59 µM],-18.3%,-2.4%,17.5%
COc1ccc(OC)c(CCNc2nccn(-c3ccc(C)c(C)c3)c2=O)c1,25.1µM*,-11.9%,15.8µM*,56.2µM*,.,?
Cc1cccc(NC(=S)NCCc2c[nH]c3ccccc23)c1,?,39.8µM*,7.6%[59 µM],?,-18.2%,-26.4%
CCNc1ccc(S(N)(=O)=O)cc1[N+](=O)[O-],-5.7%,?,3.55µM*,0.0%,10.7%,-1.5%
COc1ccc(NC(=O)Cc2ccccc2F)cc1S(=O)(=O)N1CCCCC1,0.5%,-13.2%,0.316µM*,1.0%,-0.1%,43.0%
Cc1ccc(CC(SCc2ccccc2)C(=O)O)cc1C (stereo not drawn),-15.6%,16.9%,5.2%,-7.7%,-6.8%,5.7%
CC(NC(=O)C(=O)N1CCOCC1)C(c1cccs1)N1CCN(c2ccccc2)CC1 (stereo not drawn),-7.9%,-3.6%,.,?,21.2µM*,0.5%
Cc1ccc(NC(=S)NC(=O)c2ccccc2)cc1NC(=S)NC(=O)c1ccccc1,-26.5%,3.98µM*,?,-26.8%,-8.3%,-4.9%
COc1ccc(N/N=C(\C#N)C(=N)N2CCOCC2)cc1,-30.9%,8.1%,28.2µM*,-30.6%,-7.1%,12.0%
CCCC(=O)OC1=C(C(C)=O)N(Cc2ccccc2)S(=O)(=O)c2ccccc21,?,-0.5%,?,?,.,15.2%
CCN(CC)CCn1nc(C)nc1-c1ccccc1O,?,-12.7%,?,-33.1%,-8.9%,1.9%
COc1ccc(CNc2cccc3[nH]c(C(F)(F)F)nc23)cc1OC,50.1µM*,?,-29.1%[2.33 µM],?,3.7%,-25.8%
CC(=O)c1c(C)[nH]c(C(=O)OCc2ccccc2)c1C,?,0.4%,16.8%[59 µM],-17.4%,-14.2%,12.0%
CCN(c1ccc(NC(=O)COC(=O)/C=C/c2cccs2)cc1)C(C)C,17.8µM*,-3.3%,8.91µM*,22.4µM*,-25.2%,35.5µM*
CSc1ccc(CN2CCN(CC=C(C)C)C(CCO)C2)cc1 (stereo not drawn),-6.4%,-8.7%,.,1.7%,-0.8%,24.0%
SMILES,BAZ2B inh,12-LOX inh,G9a inh,JMJD2A Tudor inh,PLK1 PBD block,HP1b binding inh
CC(CNC(=O)c1cc(C2CC2)nc2ccccc12)c1ccccc1 (stereo not drawn),.,-0.5%,.,.,.,.
Cc1cc(C)c(NC(=O)C2=CCN(S(=O)(=O)c3ccc(F)cc3)CC2)c(C)c1,1.5%,2.4%,?,-19.3%,-8.8%,35.7%
Cc1ccn2c(Nc3ccc4c(c3)OCCO4)c(-c3ccc(Cl)s3)nc2c1,-31.0%,?,?,?,.,?
COc1cccc2sc(NC(=O)CS(=O)(=O)c3ccc(C)cc3)nc12,-7.7%,?,3.2%[59 µM],-10.7%,.,17.5%
O=C(CCC(=O)N(CC(=O)NC1CCCCC1)CC1CCCO1)Nc1nccs1 (stereo not drawn),-3.6%,-8.5%,.,-12.7%,26.7µM*,-24.5%
CCC(C)C(NC(=O)C1CCC(C)CC1)C(=O)Nc1ccc(OC)cc1 (stereo not drawn),-9.6%,7.4%,32.9%[59 µM],-35.6%[57.1 µM],29.9µM*,-13.7%
N#CC1=C(N)C(C#N)(C#N)C(c2cccnc2)C2CN(C(=O)OCc3ccccc3)CC=C12 (stereo not drawn),3.1%,7.3%,?,-8.7%,-28.3%,33.3%
Cc1cncnc1C1CCN(c2cc(C3CC(N)C3)ncn2)CC1 (stereo not drawn),.,14.1µM*,.,.,.,.
COC(=O)Nc1ccc(S(=O)(=O)N2CCCCC2)cc1,-5.3%,5.2%,14.3%,8.1%,-5.9%,19.5%
O=C(/C=C\Nc1ccc(S(=O)(=O)Nc2ncccn2)cc1)c1ccccc1,-1.1%,0.0%,2.7%,-10.9%,-5.1%,4.6%
CN1C(=O)C2(C(C#N)=C(N)N(c3cc(Cl)cc(Cl)c3)C3=C2C(=O)CCC3)c2ccccc21 (stereo not drawn),7.9%,2.4%,18.7%[12.7 µM],6.8%,-2.6%,26.9%
CCN(c1ccccc1)S(=O)(=O)c1cc(CN2C(=O)c3cccnc3C2=O)ccc1OC,?,-29.7%,-10.7%,-2.1%,-4.9%,25.5%
O=C1NCc2ccccc2CC12CCN(Cc1ccc(Oc3ccccc3)cc1)C2 (stereo not drawn),.,35.5µM*,.,.,.,.
CN(CC(=O)Nc1ccc(N2CCOCC2)cc1)C(=O)CCNC(=O)c1ccccc1Cl,-1.2%,-8.2%,44.7µM*,-3.4%,-3.8%,9.8%
NCCOc1ccccc1-c1ccccc1,5.4%,?,13.8%[59 µM],-10.0%,-3.6%,29.6%
CC(=O)N(Cc1cc(=O)[nH]c2ccccc12)c1ccc(C)cc1,12.0%,1.0%,31.6µM*,1.0%,0.7%,22.3%
COc1ccc2c(c1)/C(=C/c1cc(OC)c(OC)c(OC)c1)C(=O)N2,.,-1.6%,.,-22.9%,-2.4%,11.2%

# Assay outcomes as filed in PubChem.
